Reference: PubChem BioAssay AID485364 (National Center for Advancing Translational Sciences (NCATS), 2010)
The whole screen tested about 360,000 compounds, of which about 11,000 (3.1%) were called active. Not shown: some 4% with an inconclusive outcome. Calls follow the shape of the dose curve; as a rule, active = well fitted inhibition curve with a large enough effect; inconclusive = small, poorly fitted or top-dose-only effect; inactive = no such curve, though single readings can be large or run the other way. Shown is part of a subset that was picked to be rich in actives. A call without a number means that no potency is given here.

Target: Schistosoma mansoni thioredoxin glutathione reductase (TGR) (UniProt Q962Y6)
Assay: qHTS Assay for the Inhibitors of Schistosoma Mansoni Peroxiredoxins; also: nearly all actives have a fitted effect of over 60% in size
Conditions: purified TGR, DTNB reduction, TNB absorbance 405 nm; series mostly up to 114 µM
Procedure, shortened: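 TGR 20 nM + NADPH 100 uM (dispensed conc.), cpd preinc 15 min RT; start with NADPH (500 uM addition) then DTNB (15 mM addition). Kinetic TNB absorbance, 405 nm filter. Four-parameter Hill fit across titration.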
Potency is read from the fitted curve at half-maximal effect.

Structure (SMILES)	Potency
Cc1ccccc1C(=O)Nc1cc(C)c(O)c(-c2nc3ccccc3o2)c1	inactive
CCOC(=O)c1c(C(C#N)C#N)cc(C)nc1C	inactive
CC(C)(CCl)C(=O)Nc1ccc(Sc2ccc(F)cc2)cc1	inactive
CCOC(=O)c1c(C)n(S(=O)(=O)c2ccc(C)cc2C)c2ccc(NS(=O)(=O)c3ccc(C)cc3C)cc12	inactive
NC(=O)CSc1c[nH]c2ccccc12	inactive
Cc1ccc(C)n1NC(=O)c1ccc([N+](=O)[O-])cc1	inactive
COc1ccc(C)cc1NC(=S)N1CCOCC1	17.8 µM (active)
CCOc1ccc(CNCCSc2nnnn2C)cc1	inactive
CCOCCCn1c(SCC(=O)Nc2ccc(CC)cc2)nc2ccccc2c1=O	inactive
CCOc1ccc(CNC(=O)C2CCC(=O)N2C2CCCC2)cc1OC (stereo not drawn)	inactive
COc1cc(C(=O)NCCc2csc3nc(-c4ccccc4C)nn23)cc(OC)c1OC	inactive
COc1ccc(S(=O)(=O)NCCCCOc2ccc(Cl)cc2)cc1	inactive
COc1ccc(OC)c(NC(=O)CSc2nc3ccccc3nc2N2CCCCC2)c1	inactive
COc1ccc(-c2onc(C)c2C)cc1S(=O)(=O)NCc1cccs1	inactive
COC(=O)c1sccc1NN1C(=O)c2ccccc2C1=O	inactive
CNC(=O)CN1C(=O)c2cccnc2Sc2ccccc21	inactive
Cc1ccc(CCNC(=O)c2ccc3c(c2)nc2n3CCC(C)C2)cc1 (stereo not drawn)	inactive
O=C(NCC#CCSc1nnc(-c2cccc3ccccc23)o1)c1cccs1	22.4 µM (active)
CCOC(=O)c1cc2c(=O)n3ccccc3nc2n(CCCOC)c1=NC(=O)C(C)Oc1ccccc1 (stereo not drawn)	inactive
O=C(CSc1ncc(CO)n1Cc1ccc(Cl)cc1)NCc1ccc(F)cc1	inactive
O=C(CS(=O)(=O)c1ccccc1)Nc1ccc(S(=O)(=O)Nc2ccccn2)cc1	inactive

Structure (SMILES)	Potency
Brc1ccc2c(c1)NC(c1cccnc1)=NC(c1ccccc1)=N2	inactive
COc1ccc(CCNC(=O)CCCn2c(=O)c3ccccc3n(Cc3ccc(F)cc3Cl)c2=O)cc1OC	inactive
O=C(CSCc1ccccc1)Nc1ccccc1	inactive
Cn1nnnc1SCCCNCc1ccc(Cl)cc1	inactive
CSc1ccc(C2c3c(oc4ccccc4c3=O)C(=O)N2CCCN2CCOCC2)cc1 (stereo not drawn)	inactive
Cc1cc(F)ccc1NC1(c2ccccc2)C(=O)c2ccccc2C1=O	inactive
CN(C)[C@@H]1C(=O)C(C(N)=O)=C(O)[C@@]2(O)C(=O)C3=C(O)c4c(O)ccc(Cl)c4[C@@H](O)[C@H]3C[C@@H]12	39.8 µM (active)
Cc1ccc(CN2CCCn3nc(C(=O)NCc4ccccc4Cl)cc3C2=O)cc1	inactive
Cc1cccc(NC(=O)c2cc3c(C)nn(-c4ccccc4)c3s2)c1	inactive
Cc1ccc(CCNC(=O)c2ccc(CS(=O)(=O)Cc3cccc(C)c3)o2)cc1	inactive
CCOC(=O)c1c(C)oc2ccc(N(C(=O)c3ccncc3)S(=O)(=O)c3ccc(CC)cc3)cc12	inactive
CCOC(=O)c1ccccc1NC(=O)c1sc2nc(-c3ccc(F)cc3)cn2c1C	inactive
Cc1ccc(C)c(N2CCN(C(=O)CCc3c(C)nc4c(c3C)c(=O)n(C)c(=O)n4C)CC2)c1	inactive
CC(C)NC(=O)c1nn(-c2ccccc2F)nc1CO	inactive
O=C(CN1C(=O)COc2ccc(Cl)cc21)Nc1ccc(N2CCOCC2)cc1	inactive
Cc1ccc(-c2cc(C(=O)NC3CCN(Cc4ccccc4)CC3)c3ccccc3n2)cc1	inactive
CCCC(NC(=O)c1ccco1)c1nc2ccccc2[nH]1 (stereo not drawn)	inactive
CCOC(=O)c1ccc(N2C(=O)c3n[nH]c(C)c3C2c2ccc(O)c(OC)c2)cc1 (stereo not drawn)	11.2 µM (active)
Cc1c(CNCCc2ccccc2)c(C(=O)O)c(C)n1-c1ccccc1	44.7 µM (active)
Cc1cccc(NC(=O)CSc2nc3c([nH]c4ccccc43)c(=O)n2-c2cc(C)cc(C)c2)c1	inactive
O=S(=O)(c1ccc(Cl)cc1)c1nc(-c2ccco2)oc1N1CCCCC1	14.1 µM (active)

Structure (SMILES)	Potency
COc1ccc(C(C)=O)cc1CSc1nc2nc(C)cc(C)n2n1	39.8 µM (active)
CN(C)CC1Oc2ccccc2OC1(O)c1ccccc1 (stereo not drawn)	0.355 µM (active)
O=C(C1CCC(Cn2c(=O)c3sccc3n(Cc3ccccc3F)c2=O)CC1)N1CCCCC1 (stereo not drawn)	inactive
CCOC(=O)/C=C/C(=O)OCC(=O)NC(c1ccccc1)c1ccccc1	15.8 µM (active)
CC(OC(=O)c1ccc2noc(-c3ccccc3)c2c1)C(N)=O (stereo not drawn)	35.5 µM (active)
C/C(=N\NC(=O)c1cc(-c2ccc(O)cc2)nc2ccccc12)c1cccnc1	inactive
CC1CCCN(CC(O)COCc2ccccc2)C1 (stereo not drawn)	inactive
O=C1[C@@H]2C(Cc3ccc(O)cc3)NC3(C(=O)Nc4ccc(F)cc43)[C@@H]2C(=O)N1c1ccc(F)cc1 (stereo partly drawn)	inactive
CC1=C(c2ccc(Cl)cc2)S(=O)(=O)N=C1N1CCN(c2cc(C)ccc2C)CC1	inactive
Oc1ccccc1-c1nc(/C=C/c2ccc(F)cc2)no1	inactive
COc1ccc(CCNc2nc(-c3ccc(F)cc3)cc(C(F)(F)F)n2)cc1OC	inactive
COc1ccc2oc(-c3cccc(NC(=O)CSc4ccc(Cl)cc4)c3)nc2c1	inactive
Cc1cccc(NC(=O)N2CCN(C)c3ncccc32)c1C	inactive
Fc1cccc(Cl)c1CSc1ccc(-c2ccco2)nn1	17.8 µM (active)
CC(=O)Nc1c(C)nn(-c2ccccc2)c1N1CCC(C(=O)Nc2cc(Cl)ccc2C)CC1	inactive
Cc1ccccc1NC(=S)Nc1cccc([N+](=O)[O-])c1	44.7 µM (active)
CCOc1ccc(N2C(=O)CN(c3cccc4ccccc34)C2=S)cc1	inactive
COc1ccc(-c2csc(NC(=O)COC(=O)Cc3ccc(Cl)cc3Cl)n2)cc1	inactive
COc1ccc(CNC(=O)CC2Oc3ccc(C)cc3NC2=O)cc1 (stereo not drawn)	inactive
COc1ccc(CN(Cc2ccc(OC)cc2)C(=O)c2cccs2)cc1	inactive
CC1CCN(C(=O)COC(=O)CCC(=O)c2cccs2)CC1	inactive
